Measurements taken from PubChem BioAssay (Tox21).
Results filed as inconclusive are left out. Calls of active or inactive are those of the source. Calls come from the whole dose curve; as a rule, active = well fitted curve in the direction sought with a large enough effect in the repeat runs; inconclusive = weak or mixed curves; inactive = no such curve, though single readings can be large; an effect the other way counts as inactive or inconclusive.

How the values were obtained:
[1] = A CellTox Green Cytotoxicity Assay to monitor cytotoxicity in HEK293 cells - 40 hour (AID 1224871); note: nearly all actives have a fitted effect of over 45% in size
Outline: (§1)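 Cytotoxicity was tracked continuously in HEK293 cells by a DNA-binding dye excluded from viable cells. Compounds were transferred in DMSO 5 h after seeding; fluorescence was recorded at intervals up to 40 h.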

[2] = qHTS RealTime-Glo MT Cell Viability Assay in HEK293 cells - 16 hour (AID 1224872); note: top concentration of the series differs between compounds; nearly all actives have a fitted effect of over 50% in size
Outline: (§2)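 HEK293 cells were seeded at 600 cells/well together with NanoLuc luciferase and cell-permeant prosubstrate, preincubated 5 h at 37 C/5% CO2, then given compound in DMSO by pintool. Luminescence from viable-cell prosubstrate reduction was read repeatedly over 40 h.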

[3] = qHTS RealTime-Glo MT Cell Viability Assay in HepG2 cells - 8 hour (AID 1224873); note: nearly all actives have a fitted effect of over 55% in size
Outline: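 Real-time viability: cells seeded at 600 per well together with NanoLuc and cell-permeant prosubstrate, compounds added after 5 h incubation. Luminescence tracked at 0, 8, 16, 24, 32 and 40 h of exposure.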

[4] = qHTS RealTime-Glo MT Cell Viability Assay in HEK293 cells - 40 hour (AID 1224874); details: RealTime-Glo luminescence; max response: stronger effect = lower value; note: nearly all actives have a fitted effect of over 50% in size
Outline: (§3)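 Nonlytic bioluminescent viability monitoring. HEK293 at 600 cells/well with reagent; 5 h settle; compound transfer by pintool; plates held at 37 C and read at set time points.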

[5] = A CellTox Green Cytotoxicity Assay to monitor cytotoxicity in HEK293 cells - 24 hour (AID 1224875); note: series mostly up to about 77 µM; nearly all actives have a fitted effect of over 45% in size
Outline: as §1

[6] = A CellTox Green Cytotoxicity Assay to monitor cytotoxicity in HepG2 cells - 16 hour (AID 1224876); note: nearly all actives have a fitted effect of over 45% in size
Outline: (§4)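 Real-time, homogeneous cytotoxicity readout: dead-cell DNA staining by CellTox Green in HepG2 monolayers, fluorescence measured at timed intervals up to 40 h of continuous compound exposure.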

[7] = qHTS RealTime-Glo MT Cell Viability Assay in HepG2 cells - 32 hour (AID 1224877); note: nearly all actives have a fitted effect of over 55% in size
Outline: (§5)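 HepG2 cells were seeded at 600 cells/well together with NanoLuc luciferase and a cell-permeant prosubstrate, preincubated 5 h at 37 C/5% CO2, then pin-dosed with compounds in DMSO. Nonlytic luminescence from viable cells was read at each time point.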

[8] = A CellTox Green Cytotoxicity Assay to monitor cytotoxicity in HepG2 cells - 24 hour (AID 1224878); note: nearly all actives have a fitted effect of over 45% in size
Outline: as §4

[9] = A CellTox Green Cytotoxicity Assay to monitor cytotoxicity in HepG2 cells - 40 hour (AID 1224879); note: nearly all actives have a fitted effect of over 40% in size
Outline: as §4

[10] = qHTS RealTime-Glo MT Cell Viability Assay in HEK293 cells - 0 hour (AID 1224880)
Outline: as §3

[11] = A CellTox Green Cytotoxicity Assay to monitor cytotoxicity in HEK293 cells - 32 hour (AID 1224881); note: nearly all actives have a fitted effect of over 40% in size
Outline: as §1

[12] = A CellTox Green Cytotoxicity Assay to monitor cytotoxicity in HepG2 cells - 0 hour (AID 1224882); note: nearly all actives have a fitted effect of over 35% in size
Outline: as §4

[13] = A CellTox Green Cytotoxicity Assay to monitor cytotoxicity in HepG2 cells - 32 hour (AID 1224883); note: nearly all actives have a fitted effect of over 50% in size
Outline: as §4

[14] = A CellTox Green Cytotoxicity Assay to monitor cytotoxicity in HEK293 cells - 8 hour (AID 1224884); note: nearly all actives have a fitted effect of over 35% in size
Outline: as §1

[15] = qHTS RealTime-Glo MT Cell Viability Assay in HepG2 cells - 16 hour (AID 1224885); note: nearly all actives have a fitted effect of over 50% in size
Outline: as §5

[16] = qHTS RealTime-Glo MT Cell Viability Assay in HEK293 cells - 24 hour (AID 1224886)
Outline: as §2

[17] = qHTS RealTime-Glo MT Cell Viability Assay in HEK293 cells - 8 hour (AID 1224887)
Outline: as §3

[18] = A CellTox Green Cytotoxicity Assay to monitor cytotoxicity in HEK293 cells - 16 hour (AID 1224888); note: nearly all actives have a fitted effect of over 35% in size
Outline: as §1

[19] = qHTS RealTime-Glo MT Cell Viability Assay in HepG2 cells - 0 hour (AID 1224889); note: nearly all actives have a fitted effect of over 50% in size
Outline: as §5

[20] = A CellTox Green Cytotoxicity Assay to monitor cytotoxicity in HepG2 cells - 8 hour (AID 1224890); note: nearly all actives have a fitted effect of over 45% in size
Outline: as §4
% is set by controls: 0 for no effect and ±100 for the full control effect.

Cc1c(C(=O)NCCO)[n+](=O)c2ccccc2n1[O-]
inactive: Potency [1] | Potency [2] | outcome [3] | max response [4] 0.805% | Potency [5] | Potency [6] | Potency [7] | Potency [8] | Potency [9] | outcome [10] | Potency [11] | Potency [12] | Potency [13] | Potency [14] | outcome [15] | Potency [16] | Potency [17] | Potency [18] | Potency [19] | Potency [20]

NC(=O)NS(=O)(=O)c1ccc(Cl)cc1
inactive: Potency [1] | Potency [2] | outcome [3] | max response [4] 0.44% | Potency [5] | Potency [6] | Potency [7] | Potency [8] | Potency [9] | outcome [10] | Potency [11] | Potency [12] | Potency [13] | Potency [14] | outcome [15] | Potency [16] | Potency [17] | Potency [18] | Potency [19] | Potency [20]

CC(=O)OC1C2(C)CCC(C2)C1(C)C (stereo not given)
inactive: Potency [1] | Potency [2] | outcome [3] | max response [4] -0.0469% | Potency [5] | Potency [6] | Potency [7] | Potency [8] | Potency [9] | outcome [10] | Potency [11] | Potency [12] | Potency [13] | Potency [14] | outcome [15] | Potency [16] | Potency [17] | Potency [18] | Potency [19] | Potency [20]

CCCCN1C[C@H](O)[C@@H](O)[C@H](O)[C@H]1CO
inactive: Potency [1] | Potency [2] | outcome [3] | max response [4] 5.15% | Potency [5] | Potency [6] | Potency [7] | Potency [8] | Potency [9] | outcome [10] | Potency [11] | Potency [12] | Potency [13] | Potency [14] | outcome [15] | Potency [16] | Potency [17] | Potency [18] | Potency [19]

CC(C)C(=O)OCC(C)(C)C(O)C(C)C (stereo not given)
inactive: Potency [1] | Potency [2] | outcome [3] | max response [4] 8.54% | Potency [5] | Potency [6] | Potency [7] | Potency [8] | Potency [9] | outcome [10] | Potency [11] | Potency [12] | Potency [13] | Potency [14] | outcome [15] | Potency [16] | Potency [17] | Potency [18] | Potency [19]

CCCCNC(=S)NCCCC
inactive: Potency [1] | Potency [2] | outcome [3] | max response [4] -21.7% | Potency [5] | Potency [6] | Potency [7] | Potency [8] | Potency [9] | outcome [10] | Potency [11] | Potency [12] | Potency [13] | Potency [14] | outcome [15] | Potency [16] | Potency [17] | Potency [18] | Potency [19]

CC(C)C(=O)OC/C=C/c1ccccc1
inactive: Potency [1] | Potency [2] | outcome [3] | max response [4] -2.31% | Potency [5] | Potency [6] | Potency [7] | Potency [8] | Potency [9] | outcome [10] | Potency [11] | Potency [12] | Potency [13] | Potency [14] | outcome [15] | Potency [16] | Potency [17] | Potency [18] | Potency [19] | Potency [20]

C=O
inactive: Potency [1] | Potency [2] | outcome [3] | max response [4] -2.52% | Potency [5] | Potency [6] | Potency [7] | Potency [8] | Potency [9] | outcome [10] | Potency [11] | Potency [12] | Potency [13] | Potency [14] | outcome [15] | Potency [16] | Potency [17] | Potency [18] | Potency [19]

O=C(C(Cl)Cl)N1CCOC12CCCCC2
inactive: Potency [1] | Potency [2] | outcome [3] | max response [4] 12.9% | Potency [5] | Potency [6] | Potency [7] | Potency [8] | Potency [9] | outcome [10] | Potency [11] | Potency [12] | Potency [13] | Potency [14] | outcome [15] | Potency [16] | Potency [17] | Potency [18] | Potency [19] | Potency [20]

CCCC1CCC(=O)O1 (stereo not given)
inactive: Potency [1] | Potency [2] | outcome [3] | max response [4] 4.54% | Potency [5] | Potency [6] | Potency [7] | Potency [8] | Potency [9] | outcome [10] | Potency [11] | Potency [12] | Potency [13] | Potency [14] | outcome [15] | Potency [16] | Potency [17] | Potency [18] | Potency [19] | Potency [20]

Cc1ccc([N+](=O)[O-])c(N)c1
inactive: Potency [1] | Potency [2] | outcome [3] | max response [4] -1.42% | Potency [5] | Potency [6] | Potency [7] | Potency [8] | Potency [9] | outcome [10] | Potency [11] | Potency [12] | Potency [13] | Potency [14] | outcome [15] | Potency [16] | Potency [17] | Potency [18] | Potency [19] | Potency [20]

CCCCC(=O)O[C@]1(C(=O)CO)[C@H](C)C[C@H]2[C@@H]3CCC4=CC(=O)C=C[C@]4(C)[C@@]3(F)[C@@H](O)C[C@@]21C
inactive: Potency [1] | Potency [2] | outcome [3] | max response [4] 0.0182% | Potency [5] | Potency [6] | Potency [7] | Potency [8] | Potency [9] | outcome [10] | Potency [11] | Potency [12] | Potency [13] | Potency [14] | outcome [15] | Potency [16] | Potency [17] | Potency [18] | Potency [20]

CC(C)(CO)[C@@H](O)C(=O)NCCC(=O)O
inactive: Potency [1] | Potency [2] | outcome [3] | max response [4] 4.63% | Potency [5] | Potency [6] | Potency [7] | Potency [8] | Potency [9] | outcome [10] | Potency [11] | Potency [12] | Potency [13] | Potency [14] | outcome [15] | Potency [16] | Potency [17] | Potency [18] | Potency [19] | Potency [20]

Cc1c(N)cccc1N
inactive: Potency [1] | Potency [2] | outcome [3] | max response [4] 12.2% | Potency [5] | Potency [6] | Potency [7] | Potency [8] | Potency [9] | outcome [10] | Potency [11] | Potency [12] | Potency [13] | Potency [14] | outcome [15] | Potency [16] | Potency [17] | Potency [18] | Potency [19] | Potency [20]
